# Measured values taken from PubChem BioAssay (NCATS).
# Records with an inconclusive call do not appear. The source made the active and inactive calls. Unless noted, the call rests on the fitted dose curve; in most records, active means well fitted curve in the direction sought with a large enough effect; inconclusive means small, poorly fitted or top-dose-only effect, or another doubt; inactive means no such curve, though single readings can be large; an effect the other way counts as inactive or inconclusive.
# Experiments:
# [1] = P-glycoprotein substrates identified in KB-8-5-11 adenocarcinoma cell line, qHTS therapeutic library screen (AID 1346987); further: nearly all actives have a fitted effect of over 65% in size; further: potency means the concentration at half of the fitted maximal effect
# Summary of the method: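 KB-8-5-11, a colchicine-selected P-gp-overexpressing KB-3-1 subline, was grown without colchicine for the assay. Cells were seeded at 500 cells/well, dosed in concentration-response and incubated 72 h at 37 degree C, 5% CO2. Viability was read by CellTiter-Glo luminescence.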
# [2] = qHTS to identify inhibitors of the type 1 interferon - major histocompatibility complex class I in skeletal muscle: primary screen against the NCATS Mechanism Interrogation Plate v5.0 (MIPE) Libary (AID 1347411);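 further: plate controls were vehicle for no effect and reference inhibitor for full effect; nearly all actives have a fitted effect of over 65% in size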
# Summary of the method: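 Immortalized human myoblasts (C25cl48) with HiBit knocked into endogenous HLA-B*08:01 were stimulated with 4 ng/ml IFN-beta and given compounds in 11-point 1:3 titration from 46 uM. After 24 h at 37 C, lytic HiBiT luminescence was read.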
# [3] = target: Cytochrome P450 2D6 (Homo sapiens) (UniProt P10635); experiment: Cytochrome P450 family 2 subfamily D member 6 (CYP2D6) small molecule antagonists: luciferase biochemical (cell-free) qHTS assay (AID 1645840; active means well fitted curve in the direction sought with a large enough effect in the repeat runs; an effect the other way counts as inactive or inconclusive; further: nearly all actives have a fitted effect of over 55% in size; further: potency means the concentration at half of the fitted maximal effect; on activity change, negative = inhibition: on the % scale 0 is the no-effect control and ±100 the full control effect)
# Summary of the method: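 P450-Glo luminescent screen: recombinant CYP2D6 enzyme–proluciferin substrate mix preincubated with compound 10 min at room temperature, then NADPH regeneration added for 1 h at room temperature. Detection reagent added for 20 min; luciferin light read as relative luminescence units.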
# [4] = Primary fluorescence-based thiol-reactive (MSTI) qHTS assay for identification of artifact compounds. (AID 1845221); further: nearly all actives have a fitted effect of over 65% in size; further: potency means the concentration at half of the fitted maximal effect
# Summary of the method: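 Probe: MSTI 4 uM, PBS pH 7.4, 2% DMSO. Incubation 1 h, RT, light-protected. Readout fluorescence 525/598 nm.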
# [5] = qHTS drug screen for cell cycle checkpoint inhibitors in PARPi-resistant BRCA-mutant ovarian cancer cell lines. (AID 1963452; calls by dose curve); details: PEO1/OlaR viability, CellTiter-Glo luminescence, 96 h, stronger effect = lower value
# Summary of the method: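 PEO1, PEO4 and PEO1/OlaR ovarian cancer cells, 600 per well, exposed 96 h at 37C to a dilution series. Viability read by CellTiter-Glo luminescence, normalized to DMSO and empty wells; activity summarized as Z-AUC.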
# CRL-7250 = normal cell line; experiment: Cytotoxic Profiling of Annotated Libraries Using Quantitative High-Throughput Screening (AID 1296008); details: Five cell lines viability, CellTiter-Glo ATP luminescence, 48-72 h; max response: stronger effect = lower value; further: nearly all actives have a fitted effect of over 60% in size; further: potency means the concentration at half of the fitted maximal effect; on max response: on the % scale 0 is the no-effect control and ±100 the full control effect
# Summary of the method: (§1)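 Cells exposed to compounds for 48 or 72 hr at 37 degrees Celsius. Viability read as ATP-coupled luminescence with CellTiter-Glo after 10 min at room temperature.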
# HaCat = experiment: as above; details: Five cell lines viability, CellTiter-Glo ATP luminescence, 48-72 h; max response: stronger effect = lower value
# Summary of the method: as §1
# SKOV3 = experiment: Primary qHTS to identify gynecologic anti-cancer compounds using libraries of approved drugs and bioactive compounds (AID 1345084); details: Gynecologic cancer cell panel viability, ATPlite luminescence, 48 h; series mostly up to 57.5 µM; further: nearly all actives have a fitted effect of over 55% in size; further: potency means the concentration at half of the fitted maximal effect
# Summary of the method: (§2)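 Cell viability after 48 h drug treatment, ATPlite luminescence readout; five doses.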
# [6] = target: Cytochrome P450 2C9 (Homo sapiens) (UniProt P11712); experiment: Cytochrome P450 family 2 subfamily C member 9 (CYP2C9) small molecule antagonists: luciferase biochemical (cell-free) qHTS assay (AID 1645842; active means well fitted curve in the direction sought with a large enough effect in the repeat runs; an effect the other way counts as inactive or inconclusive; further: nearly all actives have a fitted effect of over 55% in size; further: potency means the concentration at half of the fitted maximal effect; on activity change, negative = inhibition: on the % scale 0 is the no-effect control and ±100 the full control effect)
# Summary of the method: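 Luminescence, after 20 min with luciferin detection reagent, reflected CYP2C9 turnover during a 1 h NADPH-driven reaction at 37C. Enzyme-substrate mix contained 0.4% bovine serum albumin and was preincubated with compound 10 min at room temperature.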
# CAOV3 = experiment: Primary qHTS to identify gynecologic anti-cancer compounds using libraries of approved drugs and bioactive compounds (AID 1345084); details: Gynecologic cancer cell panel viability, ATPlite luminescence, 48 h; series mostly up to 57.5 µM; further: nearly all actives have a fitted effect of over 55% in size; further: potency means the concentration at half of the fitted maximal effect
# Summary of the method: as §2
# [7] = target: Catechol O-methyltransferase (Homo sapiens) (UniProt P21964); experiment: Confirmatory Screen for Target Class Profiling of Small Molecule Inhibitors of Methyltransferases (AID 1745852; calls by dose curve; further: potency means the concentration at half of the fitted maximal effect; on activity change, negative = inhibition: on the % scale 0 is the no-effect control and ±100 the full control effect); details: MTase-Glo luminescence, SAH detection, recombinant enzyme; measured here: COMT max response; stronger effect = lower value
# [8] = target: Guanidinoacetate N-methyltransferase (Homo sapiens) (UniProt Q14353); experiment: as above; details: activity change, negative = inhibition: at 57.3 µM (top of the series) unless noted
# [9] = target: Nicotinamide N-methyltransferase (Homo sapiens) (UniProt P40261); experiment: as above; details: MTase-Glo luminescence, SAH detection, recombinant enzyme; measured here: NNMT max response; stronger effect = lower value
# [10] = target: Phenylethanolamine N-methyltransferase (Homo sapiens) (UniProt P11086); experiment: as above; details: MTase-Glo luminescence, SAH detection, recombinant enzyme; measured here: PNMT max response; stronger effect = lower value
# [11] = measured here: PEO1 parental Z-AUC
# Sequence of Catechol O-methyltransferase (Homo sapiens) (P21964 whole entry, looked up): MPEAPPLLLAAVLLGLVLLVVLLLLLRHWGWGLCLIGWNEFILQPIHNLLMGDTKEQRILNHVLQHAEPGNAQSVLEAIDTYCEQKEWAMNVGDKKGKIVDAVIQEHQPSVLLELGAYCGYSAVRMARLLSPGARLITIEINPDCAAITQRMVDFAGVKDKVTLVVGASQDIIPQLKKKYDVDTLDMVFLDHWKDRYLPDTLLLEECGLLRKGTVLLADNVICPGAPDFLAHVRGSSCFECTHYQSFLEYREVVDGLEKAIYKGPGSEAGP
# Sequence of Cytochrome P450 2D6 (Homo sapiens) (P10635 whole entry, looked up): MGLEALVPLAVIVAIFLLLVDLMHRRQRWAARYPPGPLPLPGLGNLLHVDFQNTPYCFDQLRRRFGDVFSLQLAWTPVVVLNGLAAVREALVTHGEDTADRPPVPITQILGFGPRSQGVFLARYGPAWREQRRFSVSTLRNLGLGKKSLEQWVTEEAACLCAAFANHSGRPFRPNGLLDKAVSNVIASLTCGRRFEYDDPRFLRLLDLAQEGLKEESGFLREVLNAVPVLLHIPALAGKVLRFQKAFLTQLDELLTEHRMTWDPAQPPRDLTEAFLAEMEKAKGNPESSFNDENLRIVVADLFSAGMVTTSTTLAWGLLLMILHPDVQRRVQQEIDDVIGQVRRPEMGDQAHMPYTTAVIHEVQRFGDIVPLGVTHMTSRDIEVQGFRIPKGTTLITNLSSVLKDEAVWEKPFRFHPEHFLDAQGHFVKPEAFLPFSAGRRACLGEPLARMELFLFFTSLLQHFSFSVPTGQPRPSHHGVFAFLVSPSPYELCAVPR
# Sequence of Nicotinamide N-methyltransferase (Homo sapiens) (P40261 whole entry, looked up): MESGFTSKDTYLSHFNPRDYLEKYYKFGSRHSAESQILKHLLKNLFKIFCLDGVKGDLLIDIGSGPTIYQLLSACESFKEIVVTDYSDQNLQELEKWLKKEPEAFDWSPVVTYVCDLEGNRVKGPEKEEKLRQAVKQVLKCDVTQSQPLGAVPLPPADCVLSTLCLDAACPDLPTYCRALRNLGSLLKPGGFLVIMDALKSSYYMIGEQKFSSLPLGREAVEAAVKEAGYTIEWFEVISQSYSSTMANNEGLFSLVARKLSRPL
# Sequence of Cytochrome P450 2C9 (Homo sapiens) (P11712 whole entry, looked up): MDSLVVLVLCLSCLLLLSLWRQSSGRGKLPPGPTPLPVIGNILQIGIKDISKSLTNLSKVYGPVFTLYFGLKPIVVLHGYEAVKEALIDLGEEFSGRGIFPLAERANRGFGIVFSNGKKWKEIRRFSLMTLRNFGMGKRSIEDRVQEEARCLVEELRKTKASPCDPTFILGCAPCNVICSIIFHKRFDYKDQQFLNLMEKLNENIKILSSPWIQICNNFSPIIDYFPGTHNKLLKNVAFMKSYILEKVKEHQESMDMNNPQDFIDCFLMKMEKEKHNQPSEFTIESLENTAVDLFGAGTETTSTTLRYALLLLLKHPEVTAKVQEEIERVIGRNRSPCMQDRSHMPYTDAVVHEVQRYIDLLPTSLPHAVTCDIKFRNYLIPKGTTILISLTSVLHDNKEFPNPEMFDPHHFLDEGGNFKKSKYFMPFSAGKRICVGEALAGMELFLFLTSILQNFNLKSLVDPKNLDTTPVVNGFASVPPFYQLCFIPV
# Sequence of Phenylethanolamine N-methyltransferase (Homo sapiens) (P11086 whole entry, looked up): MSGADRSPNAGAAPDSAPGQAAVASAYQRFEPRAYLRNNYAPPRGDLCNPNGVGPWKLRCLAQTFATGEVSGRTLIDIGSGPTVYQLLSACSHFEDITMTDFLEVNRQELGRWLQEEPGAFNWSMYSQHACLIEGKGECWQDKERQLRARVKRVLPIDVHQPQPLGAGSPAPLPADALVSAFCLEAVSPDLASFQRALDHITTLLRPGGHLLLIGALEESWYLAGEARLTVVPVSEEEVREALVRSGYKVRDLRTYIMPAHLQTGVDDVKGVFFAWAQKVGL
structure (smiles),measurement,setting,value
CC1CCC(n2c3cnccc3c3cnc(Nc4ccc5c(n4)CCN(C(=O)CO)C5)nc32)CC1 (stereo not drawn),Potency,[1],5.8 µM (active)
same,"activity change, negative = inhibition",[2],-18.6% [at 8.44 µM] (inactive)
same,Potency,[3],inactive
same,Potency,[4],inactive
same,Z-AUC,[5],0.557 (inactive)
same,Z-AUC,[5]; [11],1.18
same,Z-AUC,[5]; measured here: PEO4 Z-AUC,0.34
same,max response,CRL-7250,-12.2% (inactive)
same,max response,HaCat,-0.578% (inactive)
CC1CCC2C(C)(C)C(O)CCC2(C)C12Cc1c(O)cc3c(c1O2)CN(C(CCCN=C(N)N)C(=O)O)C3=O (stereo not drawn),Potency,[4],inactive
same,outcome,CRL-7250,inactive
same,outcome,HaCat,inactive
same,Potency,SKOV3,inactive
CCCCOc1ccc(-c2cncc(C(=O)NCc3cccnc3N3CCOCC3)c2)cc1Cl,Potency,[3],12 µM (active)
same,Potency,[6],3.01 µM (active)
same,Potency,[4],inactive
same,max response,CRL-7250,-9.28% (inactive)
same,Potency,CAOV3,inactive
same,Potency,SKOV3,inactive
OCC(CO)(CO)NCC(O)Cn1c2ccc(Cl)cc2c2cc(Cl)ccc21 (stereo not drawn),Potency,[1],inactive
same,max response,CRL-7250,-2.15% (inactive)
same,max response,HaCat,1.65% (inactive)
O=S(=O)(c1cccc2ccccc12)n1ccc2ccc(N3CCN4CCCC4C3)cc21 (stereo not drawn),Potency,[1],20.6 µM (active)
same,Potency,[3],2.68 µM (active)
same,Potency,[6],12 µM (active)
same,max response,CRL-7250,-10.4% (inactive)
same,max response,HaCat,4.67% (inactive)
same,Potency,SKOV3,inactive
COCCOCCOc1ccc(C2=N[C@@](C)(C(=O)O)CS2)c(O)c1,Potency,[4],0.377 µM (active)
same,max response,CRL-7250,-74.5% (inactive)
same,max response,HaCat,-22.3% (inactive)
same,Potency,CAOV3,inactive
CC(C)(C)c1ccc(CNC(=S)NCc2ccc(NS(C)(=O)=O)c(F)c2)cc1,Potency,[3],3.38 µM (active)
same,Potency,[6],0.151 µM (active)
same,Potency,[4],inactive
same,max response,CRL-7250,-28.3% (inactive)
same,max response,HaCat,-44.1% (inactive)
CC(=O)c1c(OCCN2CCCCC2)c(OCCC(C)c2ccc(F)cc2)c2oc(C)nc2c1C (stereo not drawn),Potency,[1],20.6 µM (active)
same,Potency,[3],0.477 µM (active)
same,Potency,[6],19 µM (active)
same,Potency,[4],inactive
same,max response,CRL-7250,-7.29% (inactive)
same,outcome,HaCat,inactive
CC(C)CCC[C@@H](C)[C@H]1CC[C@H]2[C@@H]3CC=C4C[C@@H](OC(=O)NCCN(C)C)CC[C@]4(C)[C@H]3CC[C@]12C,Potency,[4],inactive
same,outcome,CRL-7250,inactive
same,max response,HaCat,-22.1% (inactive)
same,Potency,SKOV3,22.4 µM (active)
Cn1cc(-c2cnc3ccc4ccc(CS(=O)(=O)NCc5ccccn5)cc4c(=O)c3c2)cn1,Potency,[2],inactive
same,Potency,[3],12 µM (active)
same,Potency,[6],inactive
same,activity,[7],-3.92%
same,Potency,[8],inactive
same,activity,[9],-3.63%
same,activity,[10],-3.14%
same,Potency,[4],inactive
same,Z-AUC,[5],-1.05 (inactive)
same,Z-AUC,[5]; [11],-0.542
same,Z-AUC,[5]; measured here: PEO4 Z-AUC,-0.899
same,max response,CRL-7250,-6.66% (inactive)
same,max response,HaCat,-3.23% (inactive)
same,Potency,CAOV3,inactive
N#Cc1c[nH]c2c(C(=O)N3CCN(CCc4ccc(F)cc4)CC3)cccc12,Potency,[3],15.1 µM (active)
same,Potency,[6],13.5 µM (active)
same,Potency,[4],inactive
same,outcome,CRL-7250,inactive
same,max response,HaCat,-7.89% (inactive)
same,Potency,CAOV3,inactive
CC(C)N(CCCNC(=O)Nc1ccc(C(C)(C)C)cc1)C[C@H]1O[C@@H](n2cc(Br)c3c(N)ncnc32)[C@H](O)[C@@H]1O,Potency,[1],inactive
same,Potency,[3],15.1 µM (active)
same,activity,[7],-65.3%
same,Potency,[8],21.5 µM (active)
same,activity,[9],-73.5%
same,activity,[10],-94.2%
same,Z-AUC,[5],0.222 (inactive)
same,Z-AUC,[5]; [11],0.00626
same,Z-AUC,[5]; measured here: PEO4 Z-AUC,-0.104
same,max response,CRL-7250,-23.7% (inactive)
same,max response,HaCat,-3.75% (inactive)
same,Potency,CAOV3,inactive
same,Potency,SKOV3,inactive
CC[C@H](CO)Nc1nc(Nc2cccc(-c3ccccn3)c2)c2ncn(C(C)C)c2n1,Potency,[1],20.6 µM (active)
same,Potency,[6],0.379 µM (active)
same,max response,CRL-7250,-6.96% (inactive)
same,Potency,HaCat,18.4 µM (active)
same,Potency,CAOV3,inactive
same,Potency,SKOV3,inactive
CC1CCN(c2cc(NC(=O)c3ccccc3)ncn2)CC1,Potency,[1],16.4 µM (active)
same,Potency,[3],inactive
same,Potency,[6],9.52 µM (active)
same,max response,CRL-7250,-6.14% (inactive)
same,Potency,CAOV3,inactive
same,Potency,SKOV3,inactive
COc1ccc2c(c1)C[C@H](C(=O)Nc1ccc(-c3cn[nH]c3)cc1OCCN(C)C)CO2,Potency,[3],9.52 µM (active)
same,Potency,[6],4.25 µM (active)
same,activity,[7],-2.58%
same,"activity change, negative = inhibition",[8],-2.48% [at 9.47 µM]
same,activity,[9],-0.41%
same,activity,[10],0.522%
same,Potency,CRL-7250,20.6 µM (active)
same,outcome,HaCat,inactive
same,Potency,SKOV3,inactive
CCOC(=O)c1cccc(CNc2ccc(N(C)C(=O)Nc3ccccc3)cc2)c1,Potency,[3],5.35 µM (active)
same,Potency,[6],0.601 µM (active)
same,Potency,CRL-7250,1.3 µM (active)
same,max response,HaCat,-23.2% (inactive)
same,Potency,SKOV3,14.1 µM (active)
Cc1ccc(CCCO)c(NCc2ccc3nc(NCCCN4CCOCC4)n(Cc4nc(C)ccc4O)c3c2)c1,Potency,CRL-7250,23.1 µM (active)
same,max response,HaCat,-12.2% (inactive)
C[C@@H](c1nc(-c2ccc(C#N)cc2)cs1)[C@](O)(Cn1cncn1)c1cc(F)ccc1F,Potency,[6],6.01 µM (active)
same,Potency,[4],inactive
same,max response,CRL-7250,-34.3% (inactive)
same,outcome,HaCat,inactive
same,Potency,CAOV3,inactive
